We go through 38 compounds from PubChem BioAssay (NCI).

Each structure is given as a SMILES string. This is part of a sample that, as a whole, favours compounds with a hit. Of some 83,000 tested, about 20% had one in any assay.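 Compound tested at a single concentration for 48 hours in 96-well plates; a percent growth value below 10 was scored as active.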 Values without a mark were called inactive. The source made the active and inactive calls.

The test system of this test is NCI/ADR-RES ovarian. Kind of test: NCI-60 one-dose screen, 48 h (100 = growth as untreated, 0 = no growth, -100 = all killed). The conditions noted are these: 10 µM unless noted.
As to `COc1ccc(/C=C\c2nc3ccccc3s2)cc1OP(=O)(O)O`, the growth is 14.4%. In the case of `Cn1c2c(Cl)c(Cl)ccc2c2cc(N)[nH]c(=O)c21`, the growth is 74.6%. In the case of `O=C1Nc2c(ccc(Cl)c2Cl)/C1=C/c1ccccn1`, the growth is 82.5%. For `O=C(N/N=C/c1ccc(O)c(O)c1)c1sc2ccccc2c1Cl`, the growth is 83.7%. In the case of `COc1ccccc1C(C[N+](=O)[O-])c1c(-c2ccccc2)[nH]c2cc(C)ccc12` (stereo not drawn), the growth is 50.1%. In the case of `O=C1/C(=C/c2ccc(O)cc2)COc2ccc(-c3ccccc3)cc21` it was 78.2%; in that of `Cc1cc2cc3cc(C)c(N)cc3[n+](C)c2cc1N`, 48.5%. In the case of `c1ccc(Cn2nc3c(c2-c2ccccc2)-c2oncc2CC3)cc1` it was 84.1%.

Consider `COc1ccc(-c2cnc(N)nc2-c2ccc(OC)cc2O)cc1`, for which the growth was 85.7%.

For `COc1cccc(/C=C2\COc3ccc(-c4ccccc4)cc3C2=O)c1`, the growth is 5.38% (active). Take `c1ccc(-c2nn(-c3ccccc3)[n+](-c3ccccc3-c3ccccc3)n2)cc1`: the growth is 93.1%. Turning to `CCOC(=O)c1c(C)nc2c(c1N)C(=O)C(=O)N2Cc1ccc(C(F)(F)F)cc1`, the growth is 17.7%. In the case of `COc1cc2nc(-c3ccc(C(F)(F)F)cc3)cc(OCCN3CCC(O)CC3)c2cc1OC` it was 53.5%; in that of `NC(=O)c1cccc(-n2ccc3cc(NC(=O)Nc4cc(C(F)(F)F)cc(C(F)(F)F)c4)ccc32)n1`, 41.8%; in that of `CN1CCN(CC#CCNC(=O)[C@]23CCC(C)(C)C[C@H]2C2=CC[C@@H]4[C@@]5(C)Cc6c([nH]c7ccccc67)C(C)(C)[C@@H]5CC[C@@]4(C)[C@]2(C)CC3)CC1`, 76.9%.

For `COc1nccnn1`, the growth was 101%.

`Cc1ccc(S(=O)(=O)Nc2ccc(Cl)cc2)cc1`: the growth was 91.9%. Next, `COc1cc2c(cc1[N+](=O)[O-])-c1ccc([N+](=O)[O-])cc1/C2=N\O`: 77.1%. With `O=C(Nc1nc2ccc(C(=O)N3CCN(c4ccc(Cl)c(Cl)c4)CC3)cc2s1)c1ccc(NCCc2ccccc2)c([N+](=O)[O-])c1`, the growth was 101%. `Cc1c(C2=CCCCC2)c2ccccn2c1C(=O)c1cccc(S(=O)(=O)N2CCOCC2)c1`: the growth was 60.5%.

In the case of `CC(C)CN(C(=O)c1ccc(Cl)cc1)c1c(N)n(CC(C)C)c(=O)[nH]c1=O`, the growth was 101%. As to `O=C1Nc2ccccc2/C1=C\c1cccc(/C=C2/C(=O)Nc3ccccc32)n1`, the growth was 16.1%. As for `NC(=O)c1ccc[n+](CC(=O)N2CCN(c3cc4c(cc3F)c(=O)c(C(=O)O)cn4C3CC3)CC2)c1`, the growth is 99.8%.

With `CCN(CCNc1cc(OC)cc2cccnc12)CCc1ccccc1`, the growth was 81.1%. Take `COc1ccccc1N1CCN(C(=O)c2ccc3nc(NC(=O)c4ccc(NCCc5ccccc5)c([N+](=O)[O-])c4)sc3c2)CC1`: the growth was 89.6%. Regarding `CN1CCCC1=Nc1ccccc1`, the growth is 104%. As to `COc1ccc(/C(=C\c2ccccc2)C(=O)O)cc1OC`, the growth is 93.8%.

On to `NC(=S)N/N=C(/c1ccccc1)c1ccccc1N`, for which the growth was 74.2%. For `COc1ccc(/C=N/NC(=O)c2cccc3cc[nH]c23)cc1O`, the growth is -7.64% (active). In the case of `Nc1nnc(C(=O)c2cnc3n(c2=O)CCCCC3)s1` it was 94.7%; in that of `Nc1nnc2cc(Cl)ccc2n1`, 96.3%.

`CC(=O)Nc1ccc(S(=O)(=O)NC2CCCCC2)cc1`: the growth was 99.7%. Regarding `CC1=CC2(C)/C=C(C)/C=C\CC(O)/C=C3/C=CC(=C4C(=O)OC2(CC1C)C4=O)OC3` (stereo not drawn), the growth was -61.8% (active). Next, `CN1CCN(Cc2ccc(NC(=O)c3cncc(C#Cc4cnccc4C(F)(F)F)c3)cc2C(F)(F)F)CC1`: 85.8%; `CC[C@@]12C=CCN3CC[C@]4(c5cc(NC(=O)COc6cc(OCC(=O)Nc7cc8c(cc7OC)N(C)[C@H]7[C@@](O)(C(=O)OC)[C@H](OC(C)=O)[C@]9(CC)C=CCN%10CC[C@]87[C@@H]%109)cc7oc(-c8ccccc8)cc(=O)c67)c(OC)cc5N(C)[C@@H]4[C@](O)(C(=O)OC)[C@H]1OC(C)=O)[C@H]32`: 95.5%. In the case of `Cc1n[nH]c(C)c1-c1c(C)n[nH]c1C`, the growth was 9.39% (active).

For `CC(N)C(=O)NNc1n[nH]c(=S)n1N` (stereo not drawn), the growth was 99.9%. With `Cc1ccc(-c2csc(/N=C3\C(=O)Nc4ccccc43)n2)cc1`, the growth was 81%.
